Test results from PubChem BioAssay (Tox21).
Active and inactive are the calls of the source. A call without a number means that no potency is given here. Calls follow the shape of the dose curve; as a rule, active = well fitted activation curve with a large enough effect in the repeat runs; inconclusive = weak or mixed curves; inactive = flat fitted curve, though single readings scatter.

test: A CellTox Green Cytotoxicity Assay to monitor cytotoxicity in HepG2 cells - 0 hour (AID 1224882); conditions: CellTox Green fluorescence; series mostly up to 76.8 µM; also: nearly all actives have a fitted effect of over 35% in size
Excerpt: National Center for Advancing Translational Sciences [NCATS]
NIH Chemical Genomics Center [NCGC]
U.S. Environmental Protection Agency [EPA]
National Institutes of Environmental Health Sciences [NIEHS]
National Toxicology Program [NTP]
Cell-based models are critical for drug discovery. Determining the natural cytotoxic effects resulting from test compounds is an essential research activity. A CellTox Green Cytotoxicity Assay to monitor cytotoxicity in real time of continues cell culture during 40 hours of the compound treatment was used to screen Tox21 10K library compounds in HepG2 cells. CellTox Green Cytotoxicity Assay is a nonlytic, homogeneous, biofluorescent method to measure cytotoxicity in cell culture after experimental manipulation. The assay system uses a proprietary asymmetric cyanine dye that is excluded from viable cells but preferentially stains the dead cell's DNA. […] Viable cells produce no appreciable increases in fluorescence. Therefore, the fluorescence signal produced by the binding interaction with dead cell DNA is proportional to cytotoxicity.
The mixture of HepG2 cell suspension and reagents were dispensed at 600cells/6 ul/well in 1536-well tissue culture treated black solid bottom plates using a Multidrop dispenser. After the assay plates were incubated at a 37 C/5% CO2 incubator for 5 hours, 23 nL of compounds dissolved in DMSO, positive and negative controls was transferred to the assay plate by a pintool work station. The plates were incubated at 37 C for 40 hours. The fluorescence intensity were measured at 0h, 8h, 16h, 24h, 32h and 40h time points using ViewLux plate reader during compound treatment.

Question: Which Potency does the source give for `CC(=O)OC(C)C` here?
Answer: inactive

Question: For `C[C@]12CC[C@@H]3c4ccc(O)cc4CC[C@H]3[C@@H]1CC[C@@H]2O`, which Potency is on record?
Answer: inactive

Question: Which Potency does the source give for `Cc1ccc(S(=O)(=O)O)cc1C` here?
Answer: inactive

Question: Which Potency does the source give for `CC1(C)NC(=O)N(c2ccc([N+](=O)[O-])c(C(F)(F)F)c2)C1=O` here?
Answer: inactive

Question: For `C1COCCN1`, which Potency is on record?
Answer: inactive

Question: For `Brc1nc2ccccc2s1`, which Potency is on record?
Answer: inactive

Question: For `CCCCCCC(C)O` (stereo not given), which Potency is on record?
Answer: inactive

Question: For `c1ccc2c(c1)[nH]c1ccccc12`, which Potency is on record?
Answer: inactive

Question: For `CC(C)(C)c1cccc(C(C)(C)C)c1O`, which Potency is on record?
Answer: inactive

Question: Which Potency does the source give for `O=S1(=O)CCCO1` here?
Answer: inactive

Question: Which Potency does the source give for `CN(Cc1cnc2nc(N)nc(N)c2n1)c1ccc(C(=O)N[C@@H](CCC(=O)O)C(=O)O)cc1` here?
Answer: inactive

Question: With `CC(=O)Oc1ccc(C(c2ccc(OC(C)=O)cc2)c2ccccn2)cc1` as the molecule, how does the Potency read?
Answer: inactive

Question: Which Potency does the source give for `CCCN1C=CN(C)C1` here?
Answer: inactive

Question: Which Potency does the source give for `OC[C@@H](O)[C@@H](O[C@@H]1O[C@H](CO)[C@H](O)[C@H](O)[C@H]1O)[C@H](O)[C@@H](O)CO` here?
Answer: inactive

Question: For `Cc1cccc(Nc2ccccc2C(=O)O)c1C`, which Potency is on record?
Answer: inactive

Question: Which Potency does the source give for `C=C[C@H]1CN2CC[C@H]1C[C@@H]2[C@@H](O)c1ccnc2ccc(OC)cc12` here?
Answer: inactive

Question: With `CN1CCOCC1` as the molecule, how does the Potency read?
Answer: inactive

Question: For `C1CN(SSN2CCOCC2)CCO1`, which Potency is on record?
Answer: inactive

Question: Which Potency does the source give for `Nc1ccc2c(c1)C(=O)c1ccccc1C2=O` here?
Answer: inactive

Question: With `O=C(O)CCCCCCCCCCCC(=O)O` as the molecule, how does the Potency read?
Answer: inactive

Question: For `CC(=O)[C@H]1CC[C@H]2[C@@H]3CC=C4C[C@@H](O)CC[C@]4(C)[C@H]3CC[C@]12C`, which Potency is on record?
Answer: inactive

Question: With `CCOC(=O)C(C)Oc1ccc(Oc2cnc3cc(Cl)ccc3n2)cc1` (stereo not given) as the molecule, how does the Potency read?
Answer: inactive

Question: Which Potency does the source give for `CN(C)C` here?
Answer: inactive

Question: For `CC(=O)O[C@]1(C(C)=O)CC[C@H]2[C@@H]3C=C(C)C4=CC(=O)CC[C@]4(C)[C@H]3CC[C@@]21C`, which Potency is on record?
Answer: inactive

Question: With `Cc1ccc(N)c([N+](=O)[O-])c1` as the molecule, how does the Potency read?
Answer: inactive

Question: Which Potency does the source give for `Nc1ccc2c(O)cc(S(=O)(=O)O)cc2c1` here?
Answer: inactive

Question: Which Potency does the source give for `c1ccc2cc3ccccc3cc2c1` here?
Answer: inactive

Question: With `COc1ccc2nc(N)sc2c1` as the molecule, how does the Potency read?
Answer: inactive

Question: Which Potency does the source give for `C[C@]12CC[C@@H]3c4ccc(O)cc4CC[C@H]3[C@@H]1CC[C@H]2O` here?
Answer: inactive

Question: Which Potency does the source give for `COC(=O)C(C)Oc1ccc(Oc2ncc(C(F)(F)F)cc2Cl)cc1` (stereo not given) here?
Answer: inactive

Question: For `CC(C)(Oc1ccc(Cl)cc1)C(=O)O`, which Potency is on record?
Answer: inactive

Question: For `OC[C@H]1O[C@@H]2O[C@H]3[C@H](O)[C@@H](O)[C@@H](O[C@H]4[C@H](O)[C@@H](O)[C@@H](O[C@H]5[C@H](O)[C@@H](O)[C@@H](O[C@H]6[C@H](O)[C@@H](O)[C@@H](O[C@H]7[C@H](O)[C@@H](O)[C@@H](O[C@H]1[C@H](O)[C@H]2O)O[C@@H]7CO)O[C@@H]6CO)O[C@@H]5CO)O[C@@H]4CO)O[C@@H]3CO`, which Potency is on record?
Answer: inactive

Question: For `O=C(CCCN1CCC(O)(c2ccc(Cl)cc2)CC1)c1ccc(F)cc1`, which Potency is on record?
Answer: inactive

Question: For `Cc1ccc(S(=O)(=O)NCl)cc1`, which Potency is on record?
Answer: inactive

Question: With `CCCCCCOCCOCCO` as the molecule, how does the Potency read?
Answer: inactive

Question: For `COc1ccc(C(=O)c2ccccc2O)c(O)c1`, which Potency is on record?
Answer: inactive

Question: For `[O-]/[N+](=N\O)c1ccccc1`, which Potency is on record?
Answer: inactive

Question: Which Potency does the source give for `CCCCCCCCCCCCCO` here?
Answer: inactive

Question: For `Clc1ccc(Sc2cc(Cl)c(Cl)cc2Cl)cc1`, which Potency is on record?
Answer: inactive

Question: For `Cc1ccc(C)c(O)c1`, which Potency is on record?
Answer: inactive
